Rows were chosen to be rich in hits. Some 8.9% of all compounds tested hit in one or more screens of this group.
12-hLO inh – blocks human 12-lipoxygenase activity. Potency, µM (doses to about 57.1 µM), hits mostly inhibitors. AID 1452. purified 12-hLO, xylenol orange hydroperoxide absorbance. P18054. actives 0.12% (n = 150,000); note: nearly all actives have a fitted effect of over 55% in size
Target sequence (P18054 whole entry, looked up): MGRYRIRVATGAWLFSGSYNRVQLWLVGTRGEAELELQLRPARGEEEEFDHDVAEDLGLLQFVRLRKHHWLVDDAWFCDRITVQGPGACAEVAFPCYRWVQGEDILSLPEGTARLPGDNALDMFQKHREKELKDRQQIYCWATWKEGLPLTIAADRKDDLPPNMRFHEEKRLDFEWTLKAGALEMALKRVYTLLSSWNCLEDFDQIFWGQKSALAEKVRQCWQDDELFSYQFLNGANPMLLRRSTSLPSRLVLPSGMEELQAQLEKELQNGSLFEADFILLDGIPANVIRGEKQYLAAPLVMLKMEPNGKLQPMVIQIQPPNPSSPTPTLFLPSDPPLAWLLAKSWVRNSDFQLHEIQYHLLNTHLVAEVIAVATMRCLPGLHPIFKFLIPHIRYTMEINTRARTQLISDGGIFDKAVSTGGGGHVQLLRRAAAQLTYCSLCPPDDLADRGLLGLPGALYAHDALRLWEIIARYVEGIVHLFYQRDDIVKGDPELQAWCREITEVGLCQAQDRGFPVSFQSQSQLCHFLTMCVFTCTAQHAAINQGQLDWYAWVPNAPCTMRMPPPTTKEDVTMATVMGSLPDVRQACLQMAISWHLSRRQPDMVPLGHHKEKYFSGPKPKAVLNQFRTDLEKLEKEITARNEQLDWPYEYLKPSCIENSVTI
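150 nM 12hLO, 25 mM Hepes pH 7.0 + 0.01% Triton X-100; cpd preinc 15 min RT; 40 uM arachidonic acid, 30 min RT; Fe-XO 30 min; A573/A405 ratio as read-out.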
ALDH1A1 block – ALDH1A1 (human) enzyme inhibition. P00352. Purified ALDH1A1, NADH fluorescence, propionaldehyde substrate. Potency, µM (doses to about 75.3 µM), hits mostly inhibitors. actives 7.3% (n = 220,000). AID 1030; active = well fitted inhibition curve with a large enough effect, not every such curve was filed as active; inconclusive = small, poorly fitted or top-dose-only effect, or another doubt; inactive = no such curve, though single readings can be large or run the other way
HPGD block – HPGD (human) dehydrogenase inhibition. P15428. purified HPGD, NADH fluorescence kinetic, PGE2 substrate. Potency, µM, usual class: inhibitors. actives 4.3% (n = 150,000). AID 894; active = well fitted inhibition curve with a large enough effect, not every such curve was filed as active; inconclusive = small, poorly fitted or top-dose-only effect, or another doubt; inactive = no such curve, though single readings can be large or run the other way
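NADH formation kinetics: reaction with 30 uM PGE2 and 1 mM NAD+ (final), 20 nM enzyme, Tris-HCl pH 8 with Tween 20, after 15 min compound preincubation at room temperature. Fluorescence change, last versus first of five reads.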
IMPase Li cell – IMPase inhibition in cells with lithium potentiation; actives 0.35% (n = 210,000); CHO-M1 cells, IP1 TR-FRET (IP-One), carbachol + lithium; Potency, µM (series often up to 59.4 µM), usual class: inhibitors;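 note: IP1 builds up when IMPase is blocked and the TR-FRET signal falls; nearly all actives have a fitted effect of over 50% in size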
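Steps: plate 2000 CHO-M1 cells per well and culture 16–30 h; add compound and lithium; incubate 30 min, 37C; add d2-IP1 tracer and Eu cryptate anti-IP1 antibody in lysis buffer; read after 10 min at room temperature.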
IMPase cell inh – cell-permeable inhibitors of inositol monophosphatase (IMPase). CHO-M1 cells, IP1 accumulation, HTRF TR-FRET ratio. inhibition (IP1 accumulation), % at 46.1 µM. 120,000 tested, under 10 active. AID 901; active = well fitted curve in the direction sought with a large enough effect in the signal ratio, not every such curve was filed as active; inconclusive = small, poorly fitted or top-dose-only effect, or a change in a side signal; inactive = no such curve, though single readings can be large or run the other way; the % refers to the signal ratio;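 note: cells stimulated with carbachol in lithium chloride buffer; higher means more IMPase inhibition seen as more IP1 and lower FRET ratio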
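Measured: the HTRF emission ratio (665/620 nm) plus the 620 nm donor channel, each fitted to the Hill equation to give AC50. Cells were CHO-M1 given compounds up to 46 uM and a 30 min carbachol stimulation at 37C.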
NPSR antag – neuropeptide S receptor (human) antagonism, cAMP. Potency, µM (doses to about 38.3 µM), most hits filed as inhibitors. CHO-NPSR cells, cAMP TR-FRET, antagonist mode. actives 1% (n = 220,000). Q6W5P4; note: nearly all actives have a fitted effect of over 50% in size
Large screens that a line does not name were inactive. Unless noted, calls come from the whole dose curve; as a rule, active = well fitted curve in the direction sought with a large enough effect; inconclusive = small, poorly fitted or top-dose-only effect, or another doubt; inactive = no such curve, though single readings can be large; an effect the other way counts as inactive or inconclusive.

O=C(Nc1ccccc1)N1CC2(CCN(C(=O)c3ccco3)CC2)C1	none (no result: IMPase cell inh, NPSR antag)
O=C(Nc1ccc(F)c(Cl)c1)C1CCN(C(=O)c2ccc(F)cc2)CC1	none (no result: 12-hLO inh, ALDH1A1 block, HPGD block, IMPase Li cell, NPSR antag)
O=S(=O)(Nc1ccc(S(=O)(=O)N2CCOCC2)cc1)c1ccccc1	none
COc1ccc(N2CCN(C(=O)c3ccccc3Br)CC2)c([N+](=O)[O-])c1	ALDH1A1 block inconclusive (no result: 12-hLO inh, HPGD block, IMPase cell inh)
CCOCCCNC(=O)Cn1ncc2c(=O)oc3ccccc3c21	IMPase Li cell inconclusive, IMPase cell inh inconclusive, NPSR antag inconclusive
COc1ccc(/C=C2\NC(=S)N(CC3CCCO3)C2=O)c(OC)c1 (configuration not stated)	ALDH1A1 block 1.3µM
CC(=O)CSc1nc(-c2cccs2)c(C#N)c(=O)[nH]1	IMPase Li cell 7.9µM, NPSR antag inconclusive (no result: 12-hLO inh, HPGD block, IMPase cell inh)
COc1ccc(C(=O)c2ccccc2)cc1	none (no result: 12-hLO inh, HPGD block, IMPase cell inh)
c1ccc(-c2nn3c(Cn4cnc5ccccc54)nnc3s2)cc1	ALDH1A1 block 2.2µM, HPGD block 4.5µM
c1ccc(N2CCN(C3CCSC3)CC2)cc1 (configuration not stated)	ALDH1A1 block 18µM
Cc1cc(C(F)F)n2ncc(C(=O)N3CCCCC3)c2n1	HPGD block 11µM, IMPase cell inh inconclusive
Cc1ccc(C2CC(c3ccco3)=NN2S(C)(=O)=O)cc1 (configuration not stated)	ALDH1A1 block inconclusive (no result: IMPase cell inh)
CCn1ncc(CNC(=O)C2(C)CC2(Cl)Cl)c1C (configuration not stated)	HPGD block 11µM (no result: IMPase cell inh)
COc1ccc(C)cc1Nc1cc(C)nc2nc(C)nn12	HPGD block 1.4µM
O=C(c1ccc2c(c1)[nH]c(=S)n1c3ccccc3nc21)N1CCN(c2ncccn2)CC1	HPGD block inconclusive, IMPase Li cell 7.08µM
Cc1cc(C)nc(SCc2cc(=O)c(OC(=O)c3cccc([N+](=O)[O-])c3)co2)n1	ALDH1A1 block 0.056µM
CCOc1ccc(S(=O)(=O)N(CC(=O)N/N=C/c2ccc(-c3ccc([N+](=O)[O-])cc3)o2)c2ccccc2)cc1	ALDH1A1 block 25µM
CCOC(=O)C1CCCN(C2CC(=O)N(c3ccc(NC(C)=O)cc3)C2=O)C1 (configuration not stated)	ALDH1A1 block 32µM (no result: 12-hLO inh, HPGD block, IMPase cell inh)
CCCCC(CC)CNC(=O)CN(C)S(=O)(=O)c1cccc2nsnc12 (configuration not stated)	ALDH1A1 block inconclusive
Cc1ccc(S(=O)(=O)N2CCN(c3ccccn3)CC2)cc1	none (no result: 12-hLO inh, HPGD block, IMPase Li cell, IMPase cell inh)
Cc1ccc(-c2csc3n[nH]c(=S)n23)cc1	12-hLO inh inconclusive, ALDH1A1 block inconclusive, HPGD block 28.2µM
C=CC(C1=CC(=O)C(OC)=C(OC)C1=O)c1ccccc1 (configuration not stated)	12-hLO inh inconclusive, HPGD block 20µM (no result: IMPase cell inh, NPSR antag)
COc1ccc(C(=O)/C=C/N(C)C)cc1	ALDH1A1 block 7.94µM, HPGD block 25.1µM
COc1ccc(NC(=O)C2CCCN(S(=O)(=O)c3cccnc3)C2)cc1 (configuration not stated)	none
O=C(/C=C/c1ccccc1)n1cnnc1SC/C=C/c1ccccc1	HPGD block 14.1µM
CN1CCN(c2ncc3ncc(=O)n(C[C@H]4CCCO4)c3n2)CC1	ALDH1A1 block inconclusive (no result: 12-hLO inh, HPGD block, IMPase cell inh, NPSR antag)
Cc1sc2nc(SCC(=O)NCCOCCO)n(C)c(=O)c2c1C	ALDH1A1 block inconclusive, NPSR antag inconclusive
OCCCCNc1cccc2ccccc12	ALDH1A1 block inconclusive, HPGD block inconclusive
CCOc1ccc(NC(=O)CC2SC(=O)N(c3ccccc3)C2=O)cc1 (configuration not stated)	ALDH1A1 block 7.9µM (no result: 12-hLO inh, HPGD block, IMPase cell inh)
COc1ccc(CNC(=O)/C=C/c2cc([N+](=O)[O-])ccc2OC(F)F)cc1	none
Cc1ccsc1CN1CC(=O)N(c2c(C)cccc2C)C1=S	none (no result: 12-hLO inh, HPGD block, IMPase cell inh)
CSCCC(NS(=O)(=O)c1ccc(Cl)cc1)C(=O)OCC(=O)NC12CC3CC(CC(C3)C1)C2 (configuration not stated)	NPSR antag inconclusive
COc1ccccc1NS(=O)(=O)c1ccc(O)c(C(=O)OCC(=O)c2ccc(Cl)cc2Cl)c1	ALDH1A1 block 1.1µM (no result: 12-hLO inh, HPGD block, IMPase cell inh)
O=C(CC1CCCCC1)c1c(O)c2ccccc2oc1=O	none
COc1ccc(C2=CC3=C(Br)C(=O)C(C)(OC(=O)c4ccc(Cl)nc4)C(=O)C3=CO2)cc1 (configuration not stated)	ALDH1A1 block inconclusive, HPGD block inconclusive (no result: IMPase cell inh)
CC1CCCN(C(=O)CSc2cnc3ccccc3n2)C1 (configuration not stated)	ALDH1A1 block 28µM, HPGD block 4.5µM, IMPase Li cell 3.2µM, IMPase cell inh inconclusive, NPSR antag inconclusive
COc1ccc(C(=O)O)cc1Nc1cc(C)nc2ncnn12	HPGD block 25µM
CS(=O)(=O)c1ccc(S(=O)CC(=O)OCc2ccccc2)c([N+](=O)[O-])c1 (configuration not stated)	ALDH1A1 block 13µM, NPSR antag inconclusive (no result: 12-hLO inh, HPGD block, IMPase cell inh)
COc1ccc(NC(=O)/C(C#N)=C\c2cc(C)n(-c3ccc(Oc4ccc([N+](=O)[O-])cn4)cc3)c2C)cc1	HPGD block 28µM
O=[N+]([O-])c1ccc(NC(=S)NCc2ccncc2)cc1	ALDH1A1 block 11µM (no result: 12-hLO inh, HPGD block, IMPase cell inh)
CCOC(=O)C1(Cc2cccc(OC)c2)CCN(Cc2cnc(SC)nc2)CC1	none (no result: 12-hLO inh, HPGD block, IMPase cell inh)
c1ccc(OCc2nn3c(C4CCCCC4)nnc3s2)cc1	ALDH1A1 block inconclusive
O=C(Nc1ccc2oc(-c3ccc4ccccc4c3)nc2c1)c1ccc2c(c1)OCCO2	ALDH1A1 block inconclusive, HPGD block inconclusive
COc1ccc(CN(C(=O)/C=C/c2ccccc2Cl)C2CCS(=O)(=O)C2)cc1 (configuration not stated)	none (no result: 12-hLO inh, ALDH1A1 block, HPGD block, IMPase Li cell, IMPase cell inh)
COc1ccc(C=O)cc1COc1ccc(C)cc1[N+](=O)[O-]	ALDH1A1 block 10µM
Cc1ccccc1-c1nc(P(=O)(c2ccccc2)c2ccccc2)c(N2CCOCC2)o1	none (no result: 12-hLO inh, HPGD block, IMPase Li cell, IMPase cell inh)
Cc1cc(C(F)F)n2ncc(C(=O)N3CCC(C(N)=O)CC3)c2n1	none
CCCN1C(=O)SC(CC(=O)Nc2ccccc2C)C1=O (configuration not stated)	ALDH1A1 block 10µM
CCN(CC)c1ccc(NC(=O)COc2ccc(N(C)S(=O)(=O)c3cccs3)cc2)cc1	none (no result: 12-hLO inh, HPGD block, IMPase cell inh)
O=[N+]([O-])c1cccc(C(F)(F)F)c1	none (no result: IMPase cell inh, NPSR antag)
CC1CCc2c(sc(Nc3nc4c(F)cccc4s3)c2C(N)=O)C1 (configuration not stated)	ALDH1A1 block inconclusive, HPGD block inconclusive
CC(C)CCn1c(SCCc2ccccc2)nc2c1c(=O)[nH]c(=O)n2C	ALDH1A1 block 6.3µM, HPGD block inconclusive
O=C(CSc1nnc(CNC(=O)c2cccs2)o1)c1ccccc1	none
O=C(c1cc(-c2cccs2)on1)N1CCc2ccccc2C1	HPGD block 13µM
CCc1c(C)sc(NC(=O)c2ccco2)c1C(=O)N1CCCCC1	ALDH1A1 block 25µM
COc1ccc(CNC(=O)C(=O)NCC(c2ccco2)N2CCOCC2)cc1 (configuration not stated)	none
Oc1c(Br)cc(Br)cc1/C=N/NC(=S)N[C@H]1CC2C=CC1C2 (some centres not stated)	ALDH1A1 block 13µM, NPSR antag inconclusive (no result: 12-hLO inh, HPGD block, IMPase Li cell, IMPase cell inh)
